ssDAF12 agonist = activates DAF-12 receptor from parasite S. stercoralis; HEK293 ssDAF-12/GRIP1 lit1-tk-luc reporter, luminescence; % of 3 µM dafachronic acid response; AID 652126; 370,000 tested, 1% active; activation, % at 6.8 µM;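 active = activation above the mean over all tested compounds plus 3 SD, cut at about 0.9% in these data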;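 note: 0% = DMSO-only wells and 100% = 3 µM delta7-dafachronic acid wells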
DAX1 inh-1 = inhibitors of DAX1 repression of SF-1 activated StAR promoter | AID 652010 | 370,000 tested, 1.1% active | HEK293T StAR-luciferase reporter, SF-1/DAX-1 repression relief | inhibition, % at 6.8 µM;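 active = inhibition above the mean over all tested compounds plus 3 SD, cut at about 3.6% in these data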;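 note: 0% = DAX-1 cells with DMSO and 100% = cells lacking DAX-1 with DMSO; higher inhibition means more luminescence from relief of DAX-1 repression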
DAX1 inh-2 = inhibits human nuclear receptor DAX1; P51843; HEK293 Gal4-DAX1 luciferase reporter, luminescence; inhibition, % at 6.75 µM; 340,000 tested, 0.99% active;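 active = inhibition above the mean over all tested compounds plus 3 SD, cut at about 4.2% in these data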;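 note: 0% = DAX1-transfected cells with DMSO and 100% = empty-vector control cells with DMSO; inhibition shows as a rise in luminescence from relieved DAX1 repression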
hgDAF-12 ag = agonists of H. glycines DAF-12 nuclear receptor; activation, % at 6.8 µM; HEK293 GAL4-hgDAF12 UAS-luciferase reporter, agonist luminescence; normalized to butyrate control; 370,000 tested, 1.8% active;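 active = activation above a cutoff set at the mean of all screened compounds plus 3 SD, cut at about 10% in these data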;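 note: 0% = DMSO wells and 100% = sodium butyrate wells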
hcDAF-12 act = activators of H. contortus DAF-12 nuclear receptor | 370,000 tested, 1.4% active | HEK293 hcDAF-12 lit1-tk-luc reporter, luminescence; 0% DMSO, 100% Δ7-dafachronic acid | activation, % at 6.8 µM;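 active = activation above the mean of all tested compounds plus 3 SD, cut at about 5.5% in these data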;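 note: 100% = response to 3 µM Δ7-dafachronic acid high control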
SMARCA2 activ = SMARCA2 function activation, primary screen | 370,000 tested, 1% active | activation, % at 9.1 µM | AID 652017 | MG213 cells, MMTV-luciferase reporter, dexamethasone, overnight; in the data active = activation above about 7.8%;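 note: 0% = vehicle wells and 100% = reference activator wells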
DAX1 inh confirm = confirmation of human DAX1 (NR0B1) inhibitors | inhibition, % at 6.8 µM | 2,400 tested, 87% active | shares compounds with DAX1 inh-1 | AID 652134 | HEK293T StAR-promoter luciferase reporter, SF-1/DAX-1 repression;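 active = inhibition above the average of every tested compound plus 3 SD, cut at about 3.8% in these data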;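 note: 0% = DAX-1 cells with DMSO and 100% = no DAX-1 control cells with DMSO; active compounds raise luminescence by relieving repression of the StAR reporter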
SF1 mutant ctr = counter-screen for DAX1 inhibitors: nonselective inhibitors with SF-1 AF2 mutant; shares compounds with DAX1 inh-1; HEK293 StAR-luciferase, luminescence; inhibition, % at 6.8 µM; 2,400 tested, 78% active; AID 652136;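 active = inhibition above the mean of all tested compounds plus 3 SD, cut at about 3% in these data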;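 note: 0% = DAX-1 transfected cells with DMSO and 100% = cells without DAX-1 with DMSO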
SMARCA2 act conf = confirmation of SMARCA2 (BRM) function activators; shares compounds with SMARCA2 activ; MG213 cells, MMTV-luciferase with dexamethasone, luminescence, overnight; MG213 cells expressing E1A, Rb sequestered; DMSO wells 0%, reference activator 100%; activation, % at 9.1 µM; 3,500 tested, 30% active;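 active = activation above its plate's cutoff, the mean activation of tested wells plus 3 SD, cut at about 7.9% in these data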
GAL4-VP16 Luc = GAL4-VP16 reporter activation counter-screen. HEK293 GAL4-VP16 pG5luc reporter, luciferase luminescence; scaled: DMSO wells 0%, SAHA wells 100%. activation, % at 9.1 µM. 3,500 tested, 41% active. shares compounds with SMARCA2 activ;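 active = activation above the solvent-only control well mean plus 3 SD, averaged across control plates, cut at about 5.2% in these data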
LXR ag = counter-screen for hcDAF-12 agonists: agonists of human LXR-beta; 3,400 tested, under 10 active; activation, % at 6.8 µM; shares compounds with hcDAF-12 act; HEK293 Gal4-LXR tk-luc reporter, luminescence, 24 h; normalized: DMSO 0%, positive control 100%; AID 743027;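 active = mean percent activation of the reporter above a cutoff set as the average over tested compounds plus their standard deviation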
Target sequence (P55055 whole entry, looked up, the tested form may be a part): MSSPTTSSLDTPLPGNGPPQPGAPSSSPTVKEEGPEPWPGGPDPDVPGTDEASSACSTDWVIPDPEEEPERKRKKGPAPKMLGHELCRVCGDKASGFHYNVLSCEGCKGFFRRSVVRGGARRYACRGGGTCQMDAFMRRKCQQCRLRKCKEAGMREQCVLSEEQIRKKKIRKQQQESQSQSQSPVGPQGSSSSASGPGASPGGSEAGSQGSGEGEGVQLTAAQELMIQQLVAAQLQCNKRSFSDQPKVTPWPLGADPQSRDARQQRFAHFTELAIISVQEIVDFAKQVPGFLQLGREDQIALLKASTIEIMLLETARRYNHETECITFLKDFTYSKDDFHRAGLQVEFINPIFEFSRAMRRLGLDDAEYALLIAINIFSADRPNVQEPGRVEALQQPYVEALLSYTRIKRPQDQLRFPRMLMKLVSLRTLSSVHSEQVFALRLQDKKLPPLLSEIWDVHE
hcDAF12 conf = confirmation of H. contortus DAF-12 agonists | shares compounds with hcDAF-12 act | HEK293 hcDAF-12 lit1-tk-luc reporter, luminescence; % of Δ7-dafachronic acid response | activation, % at 6.8 µM | AID 743032 | 3,400 tested, 61% active;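 active = mean activation across triplicate tests above the threshold derived from the earlier primary screen, cut at about 5.5% in these data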;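 note: 0% = DMSO only wells and 100% = 3 µM Δ7-dafachronic acid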
An asterisk follows results filed as active; x = no result given. Sampled rows, rich in hits. Any-hit rate of the full collection: about 4.8%.

SMILES	ssDAF12 agonist	DAX1 inh-1	DAX1 inh-2	hgDAF-12 ag	hcDAF-12 act	SMARCA2 activ	DAX1 inh confirm	SF1 mutant ctr	LXR ag	hcDAF12 conf	others
Cc1ccc(/C=C/C(=O)N2CCc3ccccc32)o1	1.3*	5.2*	2	13*	13*	5	16*	7.3*	2	9.9*
O=C(Nc1ccc(N2CCOCC2)cc1)c1c(F)cccc1Cl	-1	0	1	2	-1	-3	x	x	x	x
Cc1ccc(C(=O)Nc2ccc(F)cc2)o1	-1	0	0	5	2	-1	x	x	x	x
O=C(O)C1Cc2ccccc2-c2ccccc2C1	-2	0	0	4	1	-1	x	x	x	x
Clc1ccccc1CSc1cnnc2ccccc12	-1	5.3*	1	6	2	9.0*	3	1	x	x	SMARCA2 act conf=1;GAL4-VP16 Luc=5
c1ccc(-c2csc(Nc3ccc4c(c3)OCO4)n2)cc1	2.6*	22*	x	21*	17*	11*	14*	7.8*	2	17*	SMARCA2 act conf=3;GAL4-VP16 Luc=9.3*
COC(=O)c1[nH]c2ccccc2c1NS(=O)(=O)c1ccc(F)c(C)c1	-1	-1	0	-3	0	-3	x	x	x	x
CCNC(=O)COc1ccc(Br)cc1Cl	-1	0	-1	4	0	2	x	x	x	x
Cc1cc(C)c2nc(NC(=O)c3ccco3)sc2c1	1.0*	19*	0	10	6.6*	6	13*	3	2	9.2*
CN(C)c1ccc(/C=N/NC(=O)c2ccco2)cc1	1.2*	4.6*	0	14*	10*	5	14*	7.1*	1	5
COc1cc(SC)ccc1C(=O)NC(C)C	-2	0	1	1	-2	-1	x	x	x	x
ClCCn1cnc2c(SCc3ccccc3)ncnc21	-1	7.5*	-4	-2	1	8.0*	-1	-6	x	x	SMARCA2 act conf=4;GAL4-VP16 Luc=5.2*
COc1ccc(-c2cn3c4c(sc3n2)CCCC4)cc1	1.3*	5.1*	-1	13*	17*	7	12*	7.9*	2	20*
O=C(N/N=C/c1sc(=O)[nH]c1-[n+]1ccc2ccccc2c1)c1ccccc1[O-]	1	4.9*	1	5	8.4*	0	0	1	0	2
COc1ccccc1C(=O)n1nc(C)cc1C	-1	-1	1	-1	0	-1	x	x	x	x
O=C(Nc1ccc(Cl)cc1)Nc1ccc2c(c1)OCO2	0	6.4*	1	12*	5.7*	9.0*	8.7*	6.6*	x	x	SMARCA2 act conf=3;GAL4-VP16 Luc=11*
O=C(NC1CCC(C(=O)O)CC1)OCc1ccccc1 (configuration not stated)	-1	0	0	-3	0	0	x	x	x	x

Source: PubChem BioAssay
